Screens deposited in PubChem BioAssay by National Center for Advancing Translational Sciences (NCATS).
Rows were chosen to be rich in hits. Some 2.1% of all compounds tested hit in one or more screens of this group.
PTAP TSG101 blk: blocks PTAP/TSG101 interaction to inhibit HIV-1 budding. Q99816. Fluorescence polarization, FITC-PTAP peptide / Tsg101 binding. Potency, µM (series often up to 115 µM), without a hit: top-dose activity change, negative = inhibition, hits mostly inhibitors. 340,000 tested, under 10 active. AID 493005; active = well fitted inhibition curve with a large enough effect in the main read-out, with a control signal flat, not every such curve was filed as active; inconclusive = small, poorly fitted or top-dose-only effect, or effect the other way, or a change in a side signal; inactive = no such curve, though single readings can be large or run the other way; also: % of control where 0% means no effect
Target sequence (Q99816 whole entry, looked up): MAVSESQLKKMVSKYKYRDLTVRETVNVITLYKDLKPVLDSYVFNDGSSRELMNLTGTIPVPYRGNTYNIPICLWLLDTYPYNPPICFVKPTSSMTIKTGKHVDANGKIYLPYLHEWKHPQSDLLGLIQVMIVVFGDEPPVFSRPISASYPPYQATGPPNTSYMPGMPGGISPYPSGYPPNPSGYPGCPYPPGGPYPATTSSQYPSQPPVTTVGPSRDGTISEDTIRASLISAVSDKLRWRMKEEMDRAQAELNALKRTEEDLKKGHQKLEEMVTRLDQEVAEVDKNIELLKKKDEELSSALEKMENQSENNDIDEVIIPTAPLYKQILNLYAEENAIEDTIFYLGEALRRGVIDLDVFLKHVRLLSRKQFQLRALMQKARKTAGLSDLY
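Fluorescence anisotropy tracks displacement of a FITC-tagged PTAP peptide (50 nM) from the Tsg101 binding domain (10 uM), following a 20 min room-temperature incubation at pH 7.5.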
TDP-43 yeast inh: inhibitors of TDP-43 toxicity in yeast. TDP-43 expressing yeast growth rescue, BacTiter-Glo, 24 h. Potency, µM (series often up to 46.1 µM), inactives show at the highest dose growth rescue (activation), most hits filed as activators. 410,000 tested, 1.8% active. AID 652104; also: % of control where 0% means no effect; nearly all actives have a fitted effect of over 50% in size
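In this qHTS, compounds that restore growth of yeast expressing TDP-43 appear as activators. Cells (OD600=0.02, galactose medium, raffinose-pregrown) are incubated with compound 24 hr at 30 deg C and growth is quantified by BacTiter-Glo.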
FUS suppressor: suppressors of FUS proteinopathy in yeast. S. cerevisiae FUS-expressing, growth rescue, OD600, 24 h. Potency, µM (titrated, usually from 76.6 µM), usual class: activators. 390,000 tested, 0.24% active;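 also: plate controls were DMSO vehicle for no effect and reference control for full effect; nearly all actives have a fitted effect of over 55% in size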
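Toxicity suppression screen in FUS-yeast. Cells induced with 2% galactose, starting OD 0.005, treated 24hr at 30C with compounds at multiple final concentrations; growth by OD600.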
Abeta rescue: A-beta toxicity reversal in yeast. yeast expressing A-beta42, growth rescue, OD600, 48 h; response scale: 0% DMSO, 100% iron-clioquinol control. Potency, µM (top dose mostly 46.1 µM), usual class: activators. 410,000 tested, 0.063% active; also: nearly all actives have a fitted effect of over 55% in size
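Yeast growth medium received pinned compounds, then yeast cells expressing toxic A-beta were added; plates incubated at 30 C for 48 hr. Growth read as absorbance at 600 nm, normalized to DMSO and equimolar FeCl3 plus clioquinol controls.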
aSyn rescue: alpha-synuclein toxicity inhibition in yeast; Yeast expressing alpha-synuclein, growth rescue, BacTiter-Glo, 24 h; Potency, µM (doses to about 46.1 µM), without a hit: at the highest dose growth rescue (activation), usual class: activators; 370,000 tested, 0.14% active; AID 652106; also: % of control where 0% means no effect; nearly all actives have a fitted effect of over 65% in size
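Readout is rescue of growth in alpha-synuclein-expressing yeast, so inhibitors of toxicity appear as activators. Growth after 24 hr at 30 deg C in galactose medium is quantified by luminescence.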
* = called active by the depositor. Unless noted, calls follow the shape of the dose curve; as a rule, active = well fitted curve in the direction sought with a large enough effect; inconclusive = small, poorly fitted or top-dose-only effect, or another doubt; inactive = no such curve, though single readings can be large; an effect the other way counts as inactive or inconclusive. Potency is read from the fitted curve at half-maximal effect.

How did COc1ccccc1-c1noc2ncnc(Nc3ccccc3C)c12 do in these assays?
PTAP TSG101 blk: -10%; TDP-43 yeast inh: inconclusive; FUS suppressor: inactive; Abeta rescue: inactive; aSyn rescue: -2%

Results for COc1ccc(C2C3=C(N=C4SCC(=O)N42)c2ccccc2CC3)cc1 (configuration not stated) ?
PTAP TSG101 blk: -5%; TDP-43 yeast inh: 0%; FUS suppressor: inconclusive; Abeta rescue: inactive; aSyn rescue: -2%

How did Cc1ccc(CCNC(=O)CN2CCN(Cc3ccc(Cl)cc3)C2=O)cc1 do in these assays?
TDP-43 yeast inh: inconclusive; FUS suppressor: inactive; Abeta rescue: inactive

Results for FC(F)(F)c1cccc(N2CCN(c3nc4ccccc4n4cnnc34)CC2)c1 ?
TDP-43 yeast inh: 22µM*; FUS suppressor: inactive; Abeta rescue: inactive

What do the screens show for `CCc1ccc(S(=O)(=O)NCCc2csc3nc(-c4ccccc4)nn23)s1`?
TDP-43 yeast inh: 22µM*; FUS suppressor: inactive; Abeta rescue: inactive

How did Cc1ccccc1C(=O)Nc1cccc(-c2nnc(SCC(=O)NCc3ccco3)n2C)c1 do in these assays?
aSyn rescue: 2%

Results for CC(=O)N(Cc1c(C)nn(-c2ccccc2)c1Cl)c1ccc(Cl)cc1 ?
PTAP TSG101 blk: -2%; TDP-43 yeast inh: 6%; FUS suppressor: inactive; Abeta rescue: inactive; aSyn rescue: 18%

What do the screens show for `Cc1cccc(C(=O)O/N=C(/c2ccccc2)c2ccncc2)c1`?
PTAP TSG101 blk: -2%; TDP-43 yeast inh: 7.1µM*; FUS suppressor: inactive; Abeta rescue: inactive; aSyn rescue: inconclusive

How did Brc1ccc(Cn2c(-c3cncs3)nc3ccccc32)cc1 do in these assays?
PTAP TSG101 blk: 1%; TDP-43 yeast inh: inconclusive; FUS suppressor: inactive; Abeta rescue: inactive; aSyn rescue: 1%

Results for O=C(CCl)N1c2ccccc2Sc2ccc3ccccc3c21 ?
TDP-43 yeast inh: 5µM*; FUS suppressor: inactive; Abeta rescue: inactive; aSyn rescue: 18%

How did CC1CC1C(=O)Nc1nc(-c2ccccc2)cs1 (configuration not stated) do in these assays?
PTAP TSG101 blk: -1%; TDP-43 yeast inh: 18µM*; FUS suppressor: inactive; Abeta rescue: inactive; aSyn rescue: -6%

What do the screens show for `O=S(=O)(NCc1ccccc1Cl)c1ccc(-c2cnc(C3CC3)o2)cc1`?
TDP-43 yeast inh: 22µM*; FUS suppressor: inactive; Abeta rescue: inactive

How did CCOC(=O)c1c(NC(C)=O)sc2c(O)c(Br)cc(Br)c12 do in these assays?
PTAP TSG101 blk: -4%; TDP-43 yeast inh: 13µM*; Abeta rescue: inactive; aSyn rescue: -4%

Results for COC(=O)[C@@]1(Cc2ccc(F)cc2)[C@H]2c3cc(C(=O)N(C)C)n(CC4CC4)c3C[C@H]2CN1C(=O)c1ccccc1 ?
TDP-43 yeast inh: 9%; FUS suppressor: 25µM*; Abeta rescue: inactive; aSyn rescue: 9%

What do the screens show for `COc1ccc(Cc2c(-c3ccc(F)cc3)nc3c4ccccc4ccn23)c(C)c1`?
TDP-43 yeast inh: inconclusive; FUS suppressor: inactive; Abeta rescue: inactive; aSyn rescue: 16%

How did NNC(=O)c1cc2c(s1)CCCCCC2 do in these assays?
PTAP TSG101 blk: -3%; TDP-43 yeast inh: 27%; FUS suppressor: inactive; Abeta rescue: inactive; aSyn rescue: 1%

Results for CCCCS(=O)c1c(O)c2ccccc2[nH]c1=O (configuration not stated) ?
PTAP TSG101 blk: -2%; TDP-43 yeast inh: 11µM*; FUS suppressor: inactive; Abeta rescue: inactive; aSyn rescue: 17%

Results for O=C(CC1N=C2c3ccccc3N=C(SCC(=O)Nc3cccc(Cl)c3)N2C1=O)NCc1cccs1 (configuration not stated) ?
TDP-43 yeast inh: 1%; FUS suppressor: inconclusive; Abeta rescue: inactive

How did O=C(CCSc1ccccc1Cl)Nc1cccc([N+](=O)[O-])c1 do in these assays?
PTAP TSG101 blk: -3%; TDP-43 yeast inh: 18µM*; FUS suppressor: inactive; Abeta rescue: inactive; aSyn rescue: 2%

Results for COc1ccc(OC)c(NC(=O)C2CCN(S(=O)(=O)c3ccc4c(c3)CCCC(=O)N4)CC2)c1 ?
TDP-43 yeast inh: 14%; FUS suppressor: inactive; Abeta rescue: inactive; aSyn rescue: 2%

How did COc1ccc([N+](=O)[O-])cc1NC1CCCCC1 do in these assays?
PTAP TSG101 blk: 0%; TDP-43 yeast inh: 20µM*; FUS suppressor: inactive; Abeta rescue: inactive; aSyn rescue: -20%

Results for COc1ccccc1N1CCN(C(=O)C2CCCN(c3ncnc4c3nc3n4CCCCC3)C2)CC1 (configuration not stated) ?
PTAP TSG101 blk: -1%; TDP-43 yeast inh: 23%; FUS suppressor: inactive; Abeta rescue: inactive; aSyn rescue: -1%

How did CC1CCN(S(=O)(=O)c2cn(CC(=O)Nc3ccc(F)c(Cl)c3)c(=O)c3ccccc23)CC1 do in these assays?
TDP-43 yeast inh: 7%; FUS suppressor: inactive; Abeta rescue: inactive

How did Brc1ccc2nc(-c3ccco3)c(Cc3ccsc3)n2c1 do in these assays?
TDP-43 yeast inh: 3.2µM*; FUS suppressor: inactive; Abeta rescue: inactive; aSyn rescue: 6%

How did Cc1ccc2nc(NC(=O)c3ccccn3)sc2c1 do in these assays?
PTAP TSG101 blk: 1%; TDP-43 yeast inh: 10µM*; FUS suppressor: inactive; Abeta rescue: inactive; aSyn rescue: 7.1µM*

How did CCOC(=O)c1cccc(C2=CC(=O)C[C@H](c3ccc(OC)c(OC)c3)C2)c1 do in these assays?
PTAP TSG101 blk: -1%; TDP-43 yeast inh: 22µM*; FUS suppressor: inconclusive; Abeta rescue: inactive; aSyn rescue: 1%

What do the screens show for `Cc1ccc(-c2cc(C(F)F)nc(S(C)(=O)=O)n2)cc1`?
PTAP TSG101 blk: 0%; TDP-43 yeast inh: 11µM*; FUS suppressor: inactive; Abeta rescue: inactive; aSyn rescue: -11%

How did N/C(=N\OC(=O)c1ccccc1Cl)c1ccccc1 do in these assays?
PTAP TSG101 blk: -8%; TDP-43 yeast inh: inconclusive; FUS suppressor: inactive; Abeta rescue: inactive; aSyn rescue: -21%

What do the screens show for `COc1ccc(S(=O)(=O)Nc2noc3ccccc23)cc1`?
PTAP TSG101 blk: 2%; TDP-43 yeast inh: 11µM*; FUS suppressor: inactive; Abeta rescue: inactive; aSyn rescue: -4%

What do the screens show for `O=C1CC(c2nc(-c3cccc(Cl)c3)no2)CN1c1ccc2c(c1)OCCO2` (configuration not stated)?
TDP-43 yeast inh: inconclusive; FUS suppressor: inactive; Abeta rescue: inactive

Results for COC(=O)c1ccccc1NC(=O)Cn1cc(S(=O)(=O)Cc2ccccc2F)c2ccccc21 ?
TDP-43 yeast inh: 5%; FUS suppressor: inactive; Abeta rescue: inactive

Results for CCC1CN(C(=O)N2CCC(C(=O)N3CCN(c4cc(C)ccc4C)CC3)CC2)c2ccccc2O1 (configuration not stated) ?
TDP-43 yeast inh: 22µM*; FUS suppressor: inconclusive; Abeta rescue: inactive
